Test results: ChEMBL document CHEMBL3988442, “University of Dundee, Small-Polar-MMV Screening Library” (2021)
Out of some 48,000 compounds screened, about 13,000 (27%) showed an effect of 50% or more. The list shows a part of the results.

test system: Wolbachia pipientis; assay: Anti-Wolbachia Cell-Based Screen; assay type: functional; parameters: scale not given: in the data most compounds retested in dose-response had high values; conditions: 5 µM

Structure (SMILES)	Percent Effect
CC(C)(O)CCc1ccc(C(=O)NCCC2CCOC2)cc1 (stereo not drawn)	-23.58%
CCN(C(=O)c1cccc2c1OCO2)c1ccccc1	-1.465%
CCCc1nc(CN(CC)C(=O)c2ccc(OC)c(OC)c2)no1	-5.69%
CC(=O)NCCCSCCOc1cccc(C#N)c1	-7.407%
Cc1nc(CN(C)C2CCCN(c3cccnn3)C2)nc2ccccc12 (stereo not drawn)	87.46%
O=C(C[C@@H]1COC[C@H]2CN(Cc3ccncc3)C[C@@H]12)N1CCOCC1.O=C(O)C(F)(F)F.O=C(O)C(F)(F)F	3.799%
CCc1nc(CNc2ccc(-c3nc(C4CC4)no3)cn2)no1	-0.6483%
Cc1nc(CNCc2cccnc2Oc2ccc(C)c(F)c2F)c[nH]1	-6.11%
CCCc1cc(=O)n(CC(=O)NC(C)C)c(-n2nc(C)cc2C)n1	152.6%
CC(=O)N[C@@H](CC(C)C)C(=O)N1CCC(n2cc(CO)nn2)CC1	-15.95%
Cc1nnc(NC(=O)CN2CCc3nn(C(C)C)c(=O)cc3C2)s1	104%
Cc1cc(C(=O)N2CCC(N3CCNC3=O)CC2)nn1C(C)(C)C	-1.395%
O=C(C1CCCC1)N1CC2(CCN(C3COC3)C2)OCc2ccccc21 (stereo not drawn)	114.9%
O=C(O)C(F)(F)F.O=C(c1cnccn1)N1C[C@@H]2C[C@@H](c3nc(C4CC4)cs3)O[C@@H]2C1	97.61%
CCN(CC)c1ccc(NC(=O)N2CCc3sccc3C2)cn1	-4.731%
CN(C)C(=O)COC[C@]12COC[C@H]1CN(CC1CCC1)C2.O=C(O)C(F)(F)F	-8.978%
Cc1c[nH]c(C2COCCN2C(=O)CCc2c(C)n[nH]c2C)n1 (stereo not drawn)	111%
COc1ccc2c(c1)CCCN2Cc1nc2c(cnn2C)c(=O)[nH]1	-6.912%
CCOc1cc(C(=O)N2CCCC(c3cc(C(N)=O)[nH]n3)C2)ccn1 (stereo not drawn)	-0.59%
Cc1cc(NC(=O)CN2CCn3c(nnc3C3CC3)C2)no1	-12.55%
Cn1ccnc1CN1CCC2(CCCN2c2ncccn2)CC1.O=C(O)C(F)(F)F	-8.541%
O=C(C1CCC1)N1CCCn2nc(CNc3ncccn3)cc2C1	131.9%

Structure (SMILES)	Percent Effect
Cc1cc(C)cc(NS(=O)(=O)c2cc3c(c(C(=O)O)c2)OCCO3)c1	6.571%
Cc1ccc(S(=O)(=O)N2CCn3nc(C)nc3C2)c(Cl)c1	0.9769%
CCS(=O)(=O)c1ccc(N2CCC(NC(=O)NC(C)CO)CC2)cc1 (stereo not drawn)	0.3155%
CN1N=C(C(=O)N2CCCCC2)S(=O)(=O)c2ccccc21	9.429%
Cc1cc(OCC(=O)NS(=O)(=O)c2c(C)noc2C)ccc1Cl	-5.411%
Cc1cc(C(=O)N2CCC(c3nccn3Cc3ccncc3)CC2)no1	-16.29%
O=C(Nc1cc(C(F)(F)F)c[nH]c1=O)N1CCSCC1	108.7%
Cc1cccc(N2CC[C@@H]3[C@@H](CO[C@H]3CNC(=O)c3ccco3)C2)n1	-1.973%
CCc1cc(C)c(C(=O)N2CCCC2CC(=O)c2cnn(C)c2)o1 (stereo not drawn)	-2.154%
CNS(=O)(=O)Cc1ccc(CNc2ccc(C#N)cn2)cc1	0.03552%
Cc1nc2c(c(=O)n1C)CCN(Cc1cc3ccccc3[nH]1)CC2	-25.51%
Cn1cc(C2CCCN2c2ncnc3[nH]ccc23)cn1 (stereo not drawn)	-13.62%
Cn1ccnc1CN1CCN(c2ccc(C#N)cn2)CC1	-0.9775%
COc1c(CNCc2nnc3n2CCCCC3)c(C(C)C)nn1C.Cl	3.985%
Cc1cccc(N(C)Cc2nc3c(cnn3C)c(=O)[nH]2)c1C	-8.766%
CCN1CC2(CC1=O)CN(C(=O)NC(C)C)CCN(S(C)(=O)=O)C2 (stereo not drawn)	100.8%
COC(=O)[C@@H]1CN(C(=O)Nc2ccccc2)CCN1C(C)=O	-6.785%
N#Cc1cccc(C(=O)N2CCc3ncc(Cn4cccn4)n3CC2)c1	-16.45%
CC1CN(C(=O)C2(c3ccc(F)cc3F)CCOCC2)CCO1 (stereo not drawn)	-18.6%
COc1cccc(OCC2CCCN(c3cc(C(N)=O)ccn3)C2)c1 (stereo not drawn)	12.14%
Cn1ccnc1CN1CCN(CC(O)c2cc(F)ccc2F)CC1 (stereo not drawn)	92.89%
COc1ccc(NC(C)C(=O)N2CCN(c3ccccc3)CC2)cn1 (stereo not drawn)	11.01%

Structure (SMILES)	Percent Effect
COc1cc(CNC2CCc3nc(C)nn3C2)cc2c1OCCO2 (stereo not drawn)	2.484%
CC(=O)NC(C)C(=O)Nc1ccc(OCc2cccc(F)c2)cc1C (stereo not drawn)	-4.537%
CCS(=O)(=O)CCNC(=O)c1ccc(-c2ccc(C)cc2)cc1F	-13.74%
Cn1c(-c2ccccc2Cl)nc2cc(C(=O)NC(CO)CO)cnc21	-7.352%
Cc1ccc(OCCN(C)S(=O)(=O)N2CCOCC2)cc1	-11.92%
Cc1cccc2c1nc1n2[C@@H](CNC(=O)c2cnccn2)COC1	-0.5308%
CN(C)C(=O)N1CCCC2(CCN(c3ccsc3)C2=O)C1 (stereo not drawn)	-73.81%
Cc1ncc(CNC(C)(C)CO)c2cc(C(=O)c3ccc(Br)cc3)oc12	82.9%
CCn1cc(CN2CCN(C)C3(CCC(=O)N(CC4CC4)CC3)C2)cn1 (stereo not drawn)	0.5097%
C=C(C)COc1ccccc1CN1CCC(NC(C)=O)CC1	100.9%
c1cncc(OC2CCN(CCn3cc4ccccc4n3)CC2)c1	92.09%
COc1cccc(CN2CCC3(CCN(c4ncc(C)cn4)CC3)C2)c1.O=C(O)C(F)(F)F	4.048%
FC(F)(F)COCCN1CCCC(c2noc(C3CC3)n2)C1 (stereo not drawn)	7.435%
O=C(NC1CCC1)[C@H]1C[C@@H]2CN(CC3CC3)C[C@H]1O2.O=C(O)C(F)(F)F	120%
CC(C)C(=O)N1CCCC(Cc2ccccn2)C1 (stereo not drawn)	90.21%
O=C(O)C(F)(F)F.c1nc2c(c(NC3CCC3)n1)CCNCC2	-15.15%
CCN(Cc1cc(Br)ccc1F)C(=O)C(C)NC(N)=O (stereo not drawn)	-3.713%
CC(C)(C)CC(=O)N1CSCC1C(=O)NC1=NCCS1 (stereo not drawn)	6.289%
COc1cc(Br)c(S(=O)(=O)NC(=O)C(C)OC)cc1OC (stereo not drawn)	2.536%
NC(=O)NCC(=O)N1CCCC(c2nccn2Cc2ccncc2)C1 (stereo not drawn)	-11.58%
Cc1cc(CN2C[C@H](N3CCOCC3)[C@@H]3OCCC[C@@H]32)oc1C.O=C(O)C(F)(F)F.O=C(O)C(F)(F)F	-6.636%
Cc1cc(C)c(CNC(=O)NCC2CCCN2C)c(=O)[nH]1 (stereo not drawn)	-15.32%

Structure (SMILES)	Percent Effect
CN1CCC(c2ncc3c(n2)CCN(C(=O)CC2C=CCC2)C3)CC1 (stereo not drawn)	-2.125%
CCOc1ccc(Cl)cc1C(C(=O)O)N1CCOCC1 (stereo not drawn)	-18.5%
COc1ccc2c(c1)CC(C(=O)N(C)Cc1noc3c1CCCC3)CO2 (stereo not drawn)	-16.58%
CC(=O)c1ccc(S(=O)(=O)NCC2CCN(c3cnccn3)CC2)cc1	109.4%
O=C(CCc1ccc(Cl)s1)N1CCC(N2CCNC2=O)CC1	39.9%
COc1ccc(C(=O)N(C)Cc2ncc(C)c(OC)c2C)c(OC)c1	77.44%
CSc1ccsc1C(=O)N1CCN(CC(C)(C)O)CC1	6.232%
O=C(NCCC1CCCCO1)c1coc(COc2ccc(F)cc2)n1 (stereo not drawn)	-18.68%
CCN(Cc1cccc(Cl)c1)Cc1nc2c(cnn2C)c(=O)[nH]1	6.587%
Cc1ccc(F)cc1NS(=O)(=O)c1cc2c(c(C(=O)O)c1)OCCO2	117.8%
O=C(CO)N1C[C@H]2CC[C@@H]1CN(C1Cc3ccccc3C1)C2	-7.791%
CCN(CC)CCNC(=O)c1cnc(-c2ccccc2)nc1	14.16%
CC(CC(=O)NCCNS(C)(=O)=O)C1CCCCC1 (stereo not drawn)	132.7%
Cc1cc2nc(CO[C@H]3CN(CC4CC4)C[C@H]3F)[nH]c2cc1C	-2.135%
Cc1ncsc1-c1nnc(C2CCN(CC3CCCCC3)CC2)o1	-4.118%
CCc1nccn1-c1cncc(C2CCCN2Cc2ccc(F)cc2)n1 (stereo not drawn)	-3.137%
OC(COCc1ccccc1)CSc1nnc(C2CC2)n1C1CC1 (stereo not drawn)	6.526%
COc1ccc(NC(=O)CCC2CCCN(Cc3ncon3)C2)c(C)c1 (stereo not drawn)	0.05921%
CCOc1ccc(CNC(=O)N(C)Cc2ncnn2C)cc1C	11.45%
CC(=O)N1CCc2nc(N3CCCC3)nc(C)c2C1	96.78%
Cc1cc(NC(=O)N2CCN(C)CC2C)n(Cc2ccccc2)n1 (stereo not drawn)	-3.69%
CC(=O)Nc1ccc(-c2cn(CCn3c(C)cc(C)nc3=O)nn2)cc1	-7%

Structure (SMILES)	Percent Effect
COCCN1C[C@@H]2CN(Cc3ccc(C)s3)CCC[C@]2(C(=O)O)C1.O=C(O)C(F)(F)F.O=C(O)C(F)(F)F	111.2%
CC(C)[C@@H]1CN(C(=O)NCc2ccco2)C[C@H]1N(C)C	-15.37%
COc1ccccc1S(=O)(=O)Nc1ccc2c(C(=O)O)c[nH]c2c1	-5.607%
COc1ccc2c(c1)CCCN2C(=O)CNCC1CN(C)CCO1 (stereo not drawn)	15.31%
Cn1cc(C2CC3(CCN(C(=O)c4cccs4)CC3)NC2=O)cn1 (stereo not drawn)	3.208%
Cc1oc(C)c(C(=O)NCc2cccc(NC(=O)CN(C)C)c2)c1C	14.93%
Cc1ccc(N2CC[C@@H]3[C@@H]2CCN3C(=O)Cc2ccsc2)nn1.O=C(O)C(F)(F)F	97.7%
CCn1ccnc1CNCC1CCCN1c1cccnn1 (stereo not drawn)	-7.119%
Cc1nnc(CNC(C)c2cc(C)c(F)c(C)c2)s1 (stereo not drawn)	61.57%
Cc1nn(C)c(C)c1CC(=O)N1CCCC(n2ccnc2C)C1 (stereo not drawn)	103.8%
Cc1cnn(CC2CN(c3ncnc4ccccc34)CCO2)c1 (stereo not drawn)	-26.67%
CC(C)c1ccn(C2(C(=O)O)CCN(c3cc(C(N)=O)ccn3)CC2)n1	10.23%
CC(CCNC(=O)NCCc1ccncc1)c1ccccc1 (stereo not drawn)	4.177%
CC(C)(C)c1ccc2c(c1)CCN2C(=O)c1[nH]c(=O)[nH]c(=O)c1N	1.564%
Cc1nc(CN2C(=O)C[C@H]3[C@H]2CCN3CC2CCOC2)cs1.O=C(O)C(F)(F)F (stereo partly drawn)	100.2%
CCn1cc(CN(C)C(=O)c2cccc(CCC(C)(C)O)c2)cn1	-2.58%
CC(C)(C)OC(=O)N1CC(CC(=O)NCc2ccsc2)C1	-134.2%
CC(C)OCc1ncn2c1CN(Cc1cnn(C)c1)CCC2.O=C(O)C(F)(F)F	-6.941%
CCCOC1CCCN(C(=O)c2ccc(S(N)(=O)=O)cc2)C1 (stereo not drawn)	2.275%
CCOCCN1CCN(c2ccc(C#N)cn2)CC1	109.9%
